Test results taken from PubChem BioAssay (Tox21).
Records with an inconclusive call do not appear. The source made the active and inactive calls. Unless noted, the call rests on the fitted dose curve; in most records, active means well fitted curve in the direction sought with a large enough effect in the repeat runs; inconclusive means weak or mixed curves; inactive means no such curve, though single readings can be large; an effect the other way counts as inactive or inconclusive.

Assays:
[1] = target: Luciferin 4-monooxygenase (Photinus pyralis) (UniProt P08659); test: qHTS assay to identify small molecule inhibitors of firefly luciferase (AID 1224835); further: nearly all actives have a fitted effect of over 25% in size; further: potency means the concentration at half of the fitted maximal effect
Sequence of Luciferin 4-monooxygenase (Photinus pyralis) (P08659 whole entry, looked up): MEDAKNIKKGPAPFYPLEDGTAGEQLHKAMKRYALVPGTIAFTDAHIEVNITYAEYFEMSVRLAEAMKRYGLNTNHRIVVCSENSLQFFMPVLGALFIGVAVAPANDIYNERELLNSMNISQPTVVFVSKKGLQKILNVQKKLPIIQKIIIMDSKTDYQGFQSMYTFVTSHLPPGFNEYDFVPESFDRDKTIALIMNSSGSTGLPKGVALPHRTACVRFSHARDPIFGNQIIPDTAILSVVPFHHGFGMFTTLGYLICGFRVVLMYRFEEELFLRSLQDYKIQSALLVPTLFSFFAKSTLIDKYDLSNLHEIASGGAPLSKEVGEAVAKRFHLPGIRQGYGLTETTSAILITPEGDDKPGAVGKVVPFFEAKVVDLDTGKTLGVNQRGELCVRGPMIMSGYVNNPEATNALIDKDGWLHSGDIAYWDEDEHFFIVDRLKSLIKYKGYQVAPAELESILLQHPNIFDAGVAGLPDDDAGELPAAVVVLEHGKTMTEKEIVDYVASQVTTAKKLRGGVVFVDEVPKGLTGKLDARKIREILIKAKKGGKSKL
How it was run: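 Biochemical qHTS: compounds run as interplate titrations against purified firefly enzyme, with D-luciferin and ATP each at its KM concentration. Light output recorded by CCD imaging.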

[2] = qHTS assay to identify small molecule agonists of the constitutive androstane receptor (CAR) signaling pathway - cell viability counter screen (AID 1224836); further: series mostly up to about 92 µM; nearly all actives have a fitted effect of over 45% in size
How it was run: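 Fluorescence from CellTiter-Fluor indicates live cells after 23 h exposure. The human hepatoma line expresses hCAR and a CYP2B6-2.2kb reporter. Incubation medium contains 0.75 uM PK11195 (final).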

[3] = qHTS assay to identify small molecule antagonists of the constitutive androstane receptor (CAR) signaling pathway - cell viability counter screen (AID 1224837); further: series mostly up to about 92 µM; nearly all actives have a fitted effect of over 45% in size
How it was run: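 To flag cytotoxic false antagonists, HepG2 hCAR/CYP2B6-2.2kb cells were treated 23 hr with 15-concentration compound series and 50 nM CITCO at 37 C/5% CO2; CellTiter-Fluor fluorescence was the measured end point.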

[4] = target: Nuclear receptor subfamily 1 group I member 3 (Homo sapiens) (UniProt Q14994); test: qHTS assay to identify small molecule agonists of the constitutive androstane receptor (CAR) signaling pathway (AID 1224839); further: nearly all actives have a fitted effect of over 15% in size; further: potency means the concentration at half of the fitted maximal effect
Sequence of Nuclear receptor subfamily 1 group I member 3 (Homo sapiens) (Q14994 whole entry, looked up): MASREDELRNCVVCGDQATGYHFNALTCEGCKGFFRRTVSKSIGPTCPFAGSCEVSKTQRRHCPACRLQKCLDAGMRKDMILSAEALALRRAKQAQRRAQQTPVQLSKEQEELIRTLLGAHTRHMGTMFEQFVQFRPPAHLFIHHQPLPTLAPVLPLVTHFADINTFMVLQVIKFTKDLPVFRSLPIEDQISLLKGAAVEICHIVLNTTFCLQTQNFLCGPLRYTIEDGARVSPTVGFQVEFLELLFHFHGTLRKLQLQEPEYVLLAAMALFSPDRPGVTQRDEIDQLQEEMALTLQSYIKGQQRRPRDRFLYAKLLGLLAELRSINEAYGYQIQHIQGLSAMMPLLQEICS
How it was run: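 Stable hCAR/CYP2B6-2.2kb HepG2 line in DMEM with 10% FBS; compounds (15 concentrations) and 0.75 uM PK11195 final, 24 h at 37 C/5% CO2, then ONE-Glo luminescence after 30 min.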

[5] = target: Thyrotropin receptor (Homo sapiens) (UniProt P16473); test: qHTS assay to identify small molecule agonists of the thyroid stimulating hormone receptor (TSHR) signaling pathway (AID 1224843; calls by dose curve; further: nearly all actives have a fitted effect of over 45% in size; further: potency means the concentration at half of the fitted maximal effect)
Sequence of Thyrotropin receptor (Homo sapiens) (P16473 whole entry, looked up): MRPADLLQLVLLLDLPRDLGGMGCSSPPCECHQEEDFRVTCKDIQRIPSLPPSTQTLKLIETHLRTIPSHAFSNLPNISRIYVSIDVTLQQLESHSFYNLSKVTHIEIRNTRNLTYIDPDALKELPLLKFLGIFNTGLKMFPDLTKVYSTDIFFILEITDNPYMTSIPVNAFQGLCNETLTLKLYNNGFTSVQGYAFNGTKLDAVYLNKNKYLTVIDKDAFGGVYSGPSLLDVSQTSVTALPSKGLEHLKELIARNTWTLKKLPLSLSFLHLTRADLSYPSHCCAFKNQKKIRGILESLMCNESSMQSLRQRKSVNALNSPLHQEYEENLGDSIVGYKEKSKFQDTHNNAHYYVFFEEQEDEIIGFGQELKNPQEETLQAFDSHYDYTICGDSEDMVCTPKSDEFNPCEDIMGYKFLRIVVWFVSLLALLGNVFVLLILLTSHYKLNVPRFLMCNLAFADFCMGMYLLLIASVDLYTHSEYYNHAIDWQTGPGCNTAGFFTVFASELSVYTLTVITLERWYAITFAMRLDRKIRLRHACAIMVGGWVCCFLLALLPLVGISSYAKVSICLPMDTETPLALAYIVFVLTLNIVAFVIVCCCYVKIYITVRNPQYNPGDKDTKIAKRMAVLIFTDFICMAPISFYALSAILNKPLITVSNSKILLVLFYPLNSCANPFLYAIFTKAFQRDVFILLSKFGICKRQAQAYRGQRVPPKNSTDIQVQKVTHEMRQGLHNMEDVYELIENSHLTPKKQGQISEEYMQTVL
How it was run: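 Agonist-mode screen: TSHR HEK293 cells received test chemicals for half an hour at room temperature, then HTRF cAMP detection reagents for one hour prior to fluorescence measurement. Each chemical ran as a 15-concentration series, triplicated.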

[6] = target: Nuclear receptor subfamily 1 group I member 3 (Homo sapiens) (UniProt Q14994); test: qHTS assay to identify small molecule antagonists of the constitutive androstane receptor (CAR) signaling pathway (AID 1224838);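 further: HepG2 cells stably expressing hCAR with CYP2B6 luciferase reporter stimulated by CITCO; nearly all actives have a fitted effect of over 40% in size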; further: potency means the concentration at half of the fitted maximal effect
How it was run: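 Human hepatoma HepG2 cells expressing hCAR and a CYP2B6 promoter (2.2 kb) luciferase construct; compound titration (15 points) with 50 nM CITCO final, 24 h at 37 C/5% CO2; luminescence via ONE-Glo after 30 min at room temperature.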

[7] = qHTS assay to identify small molecule antagonists of the estrogen related receptor signaling pathway with the pleiotropic PPARgamma coactivator (PGC) from Tox21 10K library (AID 1224841; call rule not given here; further: actives are mostly falling curves and most rising ones were filed inactive; nearly all actives have a fitted effect of over 50% in size; further: potency means the concentration at half of the fitted maximal effect)
How it was run: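 Test chemicals dissolved in DMSO were applied to pre-incubated (6 h) PGC/ERR cells at 2,000 cells/well for an 18 h, 37 C treatment; reporter luminescence was then read using One-Glo.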

[8] = qHTS assay to identify small molecule agonists of the estrogen related receptor signaling pathway with the pleiotropic PPARgamma coactivator (PGC) from Tox21 10K library (AID 1224842); further: nearly all actives have a fitted effect of over 15% in size
How it was run: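 PGC/ERR reporter cell line, 2,000 cells per well, incubated 6 h at 37 C before 23 nL compound in DMSO was added. After 18 h at 37 C, One-Glo luminescence read following 30 min at room temperature.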

[9] = qHTS assay to identify small molecule antagonists of the estrogen related receptor signaling pathway with the pleiotropic PPARgamma coactivator (PGC) from Tox21 10K library - cell viability counter screen (AID 1224840; active means well fitted cell-killing curve with a large enough effect in the repeat runs, not every such curve was filed as active; further: nearly all actives have a fitted effect of over 40% in size)
How it was run: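 Seeded PGC/ERR cells (2,000/well, 6 h, 37 C/5% CO2) get compound by pin tool; 17.5 h incubation at 37 C; CellTiter-Fluor added, 30 min, fluorescence measured.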

Measured: Potency

CCC(C)c1cccc(C(C)CC)c1O (stereo not given)
inactive: [1] | [2] | [3]

O=S1(=O)OCC2C(CO1)C1(Cl)C(Cl)=C(Cl)C2(Cl)C1(Cl)Cl (stereo not given)
active: [1] 39.9 µM | [4] 17.2 µM | [5] 17.2 µM

O=[N+]([O-])c1cccc2cccc([N+](=O)[O-])c12
active: [4] 54.7 µM
inactive: [1] | [2] | [6]

Cc1cc(C2CC2)nc(Nc2ccccc2)n1
inactive: [2] | [3] | [6] | [7]
active: [1] 39.9 µM | [4] 54.5 µM

C[C@]12Cc3cn[nH]c3C[C@@H]1CC[C@@H]1[C@@H]2CC[C@@]2(C)[C@H]1CC[C@]2(C)O
not listed: [7] | [9]
inactive: all other assays above

COP(=O)(OC)O/C(=C\Cl)c1cc(Cl)c(Cl)cc1Cl
inactive: [1] | [2] | [3] | [8]
active: [7] 5.45 µM

CN1C(=O)[C@@H](NC(=O)c2cc3ccccc3[nH]2)N=C(c2ccccc2)c2ccccc21
not listed: [3] | [6] | [7]
inactive: all other assays above

N#CCCl
inactive: [1] | [2] | [6] | [4] | [5]

O=C(N[C@H]1N=C(c2ccccc2F)c2cccc3c2N(CC3)C1=O)c1cc2ccccc2[nH]1
not listed: [7] | [8]
inactive: all other assays above

CCCCCCCc1ccc(O)cc1
inactive: [2] | [3] | [6] | [9] | [5]

CCCCCCC[CH2][Sn]([Cl])([Cl])[CH2]CCCCCCC
active: [7] 27.3 µM
not listed: [3] | [9]
inactive: all other assays above

COP(=O)(OC)Oc1ccc([N+](=O)[O-])cc1
inactive: [1] | [6] | [4] | [8] | [5]
active: [7] 21.7 µM

Nc1ccc(Cl)cc1C(=O)c1ccccc1F
active: [4] 23.7 µM
not listed: [8]
inactive: all other assays above

CN1CCc2cc3c(cc2C1O)OCO3 (stereo not given)
inactive: [1] | [6] | [4] | [7] | [8]

C[C@H]1[C@H](c2ccc(Cl)cc2)SC(=O)N1C(=O)NC1CCCCC1
active: [4] 54.5 µM | [7] 61.1 µM
inactive: all other assays above

COC(=O)c1cc(Oc2ccc(Cl)cc2Cl)ccc1[N+](=O)[O-]
inactive: [1] | [2] | [6] | [9] | [5]

N#Cc1c[nH]cc1-c1cccc2c1OC(F)(F)O2
inactive: [1] | [2] | [8]
active: [7] 19.3 µM

NC1CCC(CC2CCC(N)CC2)CC1 (stereo not given)
inactive: [1] | [2] | [3] | [6] | [4]

CC#C[C@]1(O)CC[C@H]2[C@@H]3C[C@H](C)C4=CC(=O)CC[C@]4(C)[C@H]3CC[C@@]21C
inactive: [1] | [2] | [4] | [5]

CCC1COC(Cn2cncn2)(c2ccc(Cl)cc2Cl)O1 (stereo not given)
inactive: [1] | [2] | [6] | [8] | [5]
active: [7] 61.1 µM

CC[C@]1(O)CC[C@H]2[C@@H]3CCC4=CCCC[C@@H]4[C@H]3CC[C@@]21C
active: [6] 33.5 µM | [5] 15 µM
not listed: [8]
inactive: all other assays above

CC(C)c1c(CN(C)C(C)Cc2ccccc2)n(C)n(-c2ccccc2)c1=O (stereo not given)
inactive: [1] | [9]
active: [4] 13.3 µM

Nc1ccccc1-c1ccccc1
not listed: [1] | [7] | [9]
inactive: all other assays above

Nc1nc(N)c(N)c(N)n1
inactive: [1] | [8] | [5]

c1ccc(Nc2ccc(Nc3ccccc3)cc2)cc1
active: [1] 28.1 µM | [4] 24.2 µM
not listed: [5] | [8]
inactive: all other assays above

S=C=NCCc1ccccc1
active: [1] 40 µM | [4] 9.71 µM
inactive: [6] | [5]

COC(=O)N(OC)c1ccccc1COc1ccn(-c2ccc(Cl)cc2)n1
active: [4] 24.3 µM | [7] 0.486 µM
not listed: [1] | [2]
inactive: all other assays above

Oc1ccc2[nH]cc(CCCCN3CC=C(c4ccccc4)CC3)c2c1
active: [7] 5.96 µM
inactive: [2] | [3] | [8] | [5]

O=C(N[C@@H]1N=C(c2ccccc2F)c2cccc3c2N(CC3)C1=O)c1cc2ccccc2[nH]1
active: [1] 9.77 µM | [4] 2.98 µM
not listed: [7] | [8]
inactive: all other assays above
